# Screens: PubChem, several laboratories
# KKLEB tox: cytotoxicity in KKLEB CF airway cells, primary screen, cytotoxicity control for CF NF-kB inhibitor project, cell-based, uHTS, fluorescence assay plates. KKLEB CF airway cells viability, ATPlite luminescence, overnight; hits give low values; cells stimulated with P. aeruginosa culture filtrate. activity change (cytotoxicity), % at 5 µM. hit rate 0.36% among 360,000. AID 602141, 2011;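 active means corrected activity change at or below -50% at 5 µM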
# CF NFkB inh: inhibitors of PAF-induced NF-kB signaling, primary screen, cell-based, GFP fluorescence, uHTS | KKLEB NF-kB-GFP reporter, GFP fluorescence overnight | hit rate 0.86% among 360,000 | inhibition, % at 5 µM;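 active means at least 50% inhibition at 5 µM, scaled per plate between neutral and stimulator controls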;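 further: PAF is a Pseudomonas aeruginosa culture filtrate used as stimulus; plate controls were PAF-stimulated DMSO wells for no effect and unstimulated DMSO wells for full effect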
# Peg3 promoter: Peg3 promoter-driven luciferase inhibitors, primary screen, cell-based, HeLa, luciferase luminescence; HeLa PEG-Prom luciferase reporter, overnight; inhibition, % at 20 µM; hit rate 1.7% among 360,000;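 active means inhibition of at least 50% at 20 µM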
# ABHD5 PLIN5 PPI: ABHD5-PLIN5 interaction inhibitors, primary screen, cell lysate, split luciferase complementation, luminescence. inhibition, % at 4 µM. AID 602281, 2012. Perilipin-5 (Homo sapiens) + 1-acylglycerol-3-phosphate O-acyltransferase ABHD5 (Homo …. Split G. princeps luciferase complementation, 4 h. hit rate 0.78% among 360,000;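 active means inhibition above the mean inhibition across every tested compound plus 3 SD, cut at about 22% in these data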;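 further: 0% = DMSO only wells and the 100% control is not disclosed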
# Target sequence (Q00G26 whole entry, looked up): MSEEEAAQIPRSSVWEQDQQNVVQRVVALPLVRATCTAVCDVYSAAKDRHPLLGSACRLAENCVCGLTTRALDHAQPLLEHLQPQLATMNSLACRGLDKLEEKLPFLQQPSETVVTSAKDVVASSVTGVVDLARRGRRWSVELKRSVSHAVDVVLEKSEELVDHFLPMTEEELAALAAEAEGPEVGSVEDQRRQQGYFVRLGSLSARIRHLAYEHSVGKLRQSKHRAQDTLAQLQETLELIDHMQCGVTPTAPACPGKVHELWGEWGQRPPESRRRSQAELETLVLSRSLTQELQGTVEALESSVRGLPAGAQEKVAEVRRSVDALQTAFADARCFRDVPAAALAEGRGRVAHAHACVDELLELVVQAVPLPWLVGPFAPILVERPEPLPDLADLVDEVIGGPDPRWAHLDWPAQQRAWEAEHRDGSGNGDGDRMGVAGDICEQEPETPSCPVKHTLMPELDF
# Target sequence (Q8WTS1 whole entry, looked up): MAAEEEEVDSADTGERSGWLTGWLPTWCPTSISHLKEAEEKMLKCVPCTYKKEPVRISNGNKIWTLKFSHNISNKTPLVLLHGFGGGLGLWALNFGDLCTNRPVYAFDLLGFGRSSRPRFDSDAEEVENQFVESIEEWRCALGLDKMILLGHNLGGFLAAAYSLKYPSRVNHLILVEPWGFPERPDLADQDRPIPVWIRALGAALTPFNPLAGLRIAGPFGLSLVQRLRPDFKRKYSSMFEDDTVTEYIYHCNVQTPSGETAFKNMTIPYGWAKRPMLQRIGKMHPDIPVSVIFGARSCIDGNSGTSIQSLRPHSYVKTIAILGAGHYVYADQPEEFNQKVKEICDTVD
# Mdm2-MdmX inh: inhibitors of human Mdm2-MdmX association, primary screen, cell-based, luminescence, split luciferase, SaOS-2, uHTS | AID 485346, 2010 | inhibition, % at 8 µM | SaOS-2 split-luciferase Mdm2/MdmX complementation | hit rate 3% among 330,000 | Protein Mdm4 (Homo sapiens) + E3 ubiquitin-protein ligase Mdm2 (Homo sapiens), …;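 active means inhibition of at least 50% at 8 µM in the primary screen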
# HIF-2a block: HIF-2a reporter inhibitors, primary screen, luminescence, 786-0 RCC cells | 786-0 RCC cells HIF-2a reporter, luciferase luminescence, overnight | inhibition, % at 18.8 µM | hit rate 0.72% among 360,000;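 active means inhibition of the luminescence signal of 40% or more relative to plate controls, in a single-dose primary screen at 18.75 µM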
# Mdm2 MdmX conf: Mdm2-MdmX complex disruptors, retested hits, confirmation, luminescence, single concentration. shares compounds with Mdm2-MdmX inh. Mdm2-MdmX binding, luminescent assay. inhibition, % at 8 µM. hit rate 55% among 10,000; in the data active means inhibition above about 40%
# FLuc counter: full-length luciferase signal inhibition, confirmation, counter-screen for Mdm2/MdmX interaction inhibitor project, cell-based, single concentration, SaOS-2. hit rate 77% among 6,200. SaOS-2 full-length luciferase counterscreen, luminescence. inhibition, % at 8 µM. AID 504607, 2011. shares compounds with Mdm2-MdmX inh;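 active means mean inhibition at 8 µM reaching about 37%, which flags the compound as non-specific, limit read from the data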;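 further: p53-null SaOS-2 cells with luciferase driven by a doxycycline-inducible promoter; compound on cells about two nights before reading with doxycycline added after day one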
# Active calls of the source: *; · = no result shown. Rows were chosen to be rich in hits. Some 4.6% of all compounds tested hit in one or more screens of this group.
SMILES,KKLEB tox,CF NFkB inh,Peg3 promoter,ABHD5 PLIN5 PPI,Mdm2-MdmX inh,HIF-2a block,Mdm2 MdmX conf,FLuc counter
N#CC(C#N)=Cc1ccc(O)c(O)c1,12.3,-25.4,-6.8,1.2,9.5,-3.8,·,·
CCOC(=O)c1ccc(-[n+]2c(-c3ccccc3)cc(-c3ccccc3)cc2-c2ccccc2)cc1,·,·,·,·,93.0*,·,61.2*,23.6
COc1cc2c(c(OC)c1OC)-c1ccc(O)cc1[C@@H](NC(C)=O)CC2,-38.8,39.9,-43.0,-8.4,63.0*,23.8,64.8*,106.7*
CCCCCCn1c(=O)c(C(=O)Nc2cnccn2)c(O)c2ccccc21,-34.9,33.8,32.4,1.7,61.3*,13.6,52.0*,46.3*
N#C/C=C/C#N,-3.5,15.3,-8.7,4.7,41.0,-5.3,·,·
C/C=C(\C)C(=O)OC1C(C)=C2C(C1OC(=O)CCCCC)C(C)(OC(C)=O)CC(OC(=O)CCC)C1(O)C2OC(=O)C1(C)O (configuration not stated),·,·,·,·,82.1*,·,64.5*,24.1
O=C(c1cc(C(=O)NCc2ccccc2)c(=O)n(Cc2ccccc2)c1)c1cc(Cl)ccc1O,-6.2,17.4,36.3,7.1,55.8*,16.3,28.6,·
Cc1cccc(C2=NCC(=O)N(CC(=O)NCc3ccco3)c3sc4c(c32)CCCC4)c1,11.7,-8.7,32.5,-0.8,23.9,4.5,·,·
CC[C@H](C)[C@@H]1O[C@@]2(C=CC1C)CC1C[C@@H](CC=C(C)C(O[C@H]3CC(OC)C(O[C@H]4CC(OC)C(O)C(C)O4)C(C)O3)C(C)C=CC=C3CO[C@@H]4C(O)C(C)=C[C@@H](C(=O)O1)[C@]34O)O2 (some centres not stated),·,·,·,·,84.7*,·,14.9,·
COc1cc2c(cc1O)C[C@H]1c3c(cc(O)c(OC)c3-2)CCN1C,10.8,-16.7,9.6,-3.1,11.6,4.5,·,·
CCC(C)c1cnc(CC(C)C)c(=O)n1O (configuration not stated),-8.2,1.2,18.7,1.0,·,-13.0,·,·
C[C@]1(O)CCC2C3CC[C@H]4C[C@@H](OC(=O)[C@@H](N)CCCCN)CC[C@]4(C)C3CC[C@@]21C (some centres not stated),-4.3,15.9,18.3,-3.5,·,3.6,·,·
COc1cc2c3cc1Oc1cc(ccc1O)C[C@@H]1c4c(cc(OC)c(O)c4Oc4ccc(cc4)C[C@H]3N(C)CC2)CCN1C,-65.7*,21.2,67.5*,6.4,92.3*,-10.9,75.6*,49.6*
CN1OC[C@@H]2CN[C@H](c3ccc(Br)cc3)C[C@@H]21,-3.6,-9.2,-16.2,-7.6,·,-3.0,·,·
O=C1NC(=O)N(c2ccccc2)C(=O)/C1=C\C=C\c1ccccc1,17.7,34.9,61.3*,20.7,77.7*,81.9*,10.9,·
COc1ccc(/C=C/C(=O)c2c(O)n(CCC3=CCCCC3)c(=O)[nH]c2=O)cc1OC,-7.1,-35.2,28.2,-10.4,69.5*,19.1,33.8,·
NC(Cc1ccc(O)cc1)C(=O)NN=Cc1ccc(N(CCCl)CCCl)cc1 (configuration not stated),-7.3,1.3,-1.5,1.6,·,12.1,·,·
O=C1NC(=O)N(c2ccc(F)cc2)C(=O)/C1=C/c1ccsc1,4.2,2.6,-4.3,22.9*,28.6,8.8,·,·
C=CCn1c(O)c(C(C)=Nc2cccc(C(=O)O)c2)c(=O)[nH]c1=O,-0.6,18.7,-5.4,2.3,30.0,17.6,·,·
COc1ccc(OC(=O)N(C)C[C@H]2OCc3cnnn3CCCC(=O)N([C@H](C)CO)C[C@@H]2C)cc1,9.9,6.0,2.7,2.4,·,10.3,·,·
COc1cc2c3c(c1OC)Oc1ccc(cc1)C[C@H]1c4c(cc(OC)c(OC)c4Oc4ccc(cc4)C[C@@H]3N(C)CC2)CCN1C,-31.5,9.8,87.4*,10.9,100.5*,11.0,74.4*,35.2
CC(=O)O[C@@]12CO[C@@H]1C[C@H](OC1OCC(O)C(O)C1O)[C@@]1(C)C(=O)[C@H](O)C3=C(C)[C@@H](OC(=O)[C@H](O)[C@@H](NC(=O)c4ccccc4)c4ccccc4)C[C@@](O)([C@@H](OC(=O)c4ccccc4)C12)C3(C)C (some centres not stated),-3.7,1.8,23.5,3.0,53.1*,-8.8,39.5,59.1*
Nc1c(C(=O)NCCc2ccccc2)c2nc3ccccc3nc2n1CCN1CCOCC1,-9.7,-10.3,0.7,15.3,54.4*,-91.1,28.4,·
C[C@]12CCC3C(CC[C@H]4C[C@H](O)CC[C@]34C)C1[C@@H](O)C[C@@H]2O (some centres not stated),1.8,-11.6,7.0,-0.7,-1.9,15.4,·,·
C=C(C)CC1(CC)C(=O)NC(=S)NC1=O,-9.0,16.9,-5.4,2.7,·,18.2,·,·
SMILES,KKLEB tox,CF NFkB inh,Peg3 promoter,ABHD5 PLIN5 PPI,Mdm2-MdmX inh,HIF-2a block,Mdm2 MdmX conf,FLuc counter
CC(C)CN1Cc2cc(-c3cccc(F)c3)ccc2-n2nncc2C1,-3.8,-43.8,10.1,6.7,·,-12.6,·,·
COc1c(OP2(=S)OCC(C)(C)CO2)cnn(C2CCCCC2)c1=O,-1.8,-10.7,-19.5,1.1,·,-77.6,·,·
O=c1[nH]c(=O)n(Cc2ccccc2)c(O)c1/C=C1\C=Nc2ccccc21,-25.0,41.5,21.5,14.2,25.8,3.8,·,·
C=C(C)[C@@]12OC3(c4ccccc4)O[C@@H]1C1[C@@H]4O[C@]4(CO)[C@@H](O)[C@]4(O)C(=O)C(C)=C[C@H]4[C@@]1(O3)[C@H](C)[C@H]2OC(=O)/C=C/C=C/c1ccccc1 (some centres not stated),-53.0*,54.4*,99.8*,-10.3,76.8*,-7.1,12.1,·
CC(C)(C)c1cc(C=C(C#N)C#N)cc(C(C)(C)C)c1O,17.3,47.2,56.2*,3.1,96.1*,-23.5,94.4*,11.8
Cc1ccc(-c2cc(-c3ccccc3)cc(-c3ccccc3)[n+]2-c2ccccc2)cc1,-17.7,6.9,99.5*,13.4,96.1*,0.5,92.0*,12.7
